Data: PubChem BioAssay (NCI)
Compounds without any hit were thinned out: in the full panel of roughly 83,000, 20% have a hit.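 Compound tested at a single concentration for 48 hours in 96-well plates; a percent growth value below 10 was scored as active.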 Active and inactive are the calls of the source.

What follows are compounds tested on MDA-MB-468 breast (assay: NCI-60 one-dose screen, 48 h (100 = growth as untreated, 0 = no growth, -100 = all killed)). Conditions: 10 µM unless noted.

Row | SMILES | growth
1 | N#Cc1c(-c2ccc(F)cc2)n2c(nc1=O)SC(=O)C2=O | 94.5% (inactive)
2 | CCCC1OC(c2ccco2)OCC1CC (stereo not drawn) | 118% (inactive)
3 | O=C(/C=C/c1cccs1)Nc1ncc(Cc2ccccc2F)s1 | -13.8% (active)
4 | COc1ccc2c(c1)c(-c1nc(-c3ccc4ccccc4c3)cs1)cn2C | 10.4% (inactive)
5 | COc1cc(C(=O)/C=C/c2c(C(F)(F)F)nc3sccn23)cc(OC)c1OC | -53.4% (active)
6 | CCCCOC(=O)c1ccccc1O | 95.7% (inactive)
7 | Cn1ccnc1C(=O)/C=C/C=C/c1ccc(C(=O)Nc2ccc(F)cc2)cc1 | 35.3% (inactive)
8 | CC1(C)CC[C@]2(C(=O)O)CC[C@]3(C)C(=CC[C@@H]4[C@@]5(C)Cc6c([nH]c7ccccc67)C(C)(C)[C@@H]5CC[C@]43C)[C@@H]2C1 | 53.4% (inactive)
9 | Cc1ccc(Nc2ccc(Nc3ccc(C)cc3)c3c2C(=O)c2cccc(O)c2C3=O)cc1 | 83.3% (inactive)
10 | CCOC(C=O)OCC | 102% (inactive)
11 | CN1CCN(c2ccc(-c3cc4c(Nc5ccc(F)c(Cl)c5)ncnn4c3)cc2)CC1 | 7.99% (active)
12 | COc1cc2c(cc1-c1c(C)noc1C)ncc1nc(C3CCC(F)(F)CC3)n([C@H](C)COC(F)F)c12 | 33.6% (inactive)
13 | Nc1[nH]nc2nc(-c3ccccc3)n3c4ccccc4nc3c12 | 88.7% (inactive)
14 | Cn1cc(-c2ccc3cc(-c4ccc(CC(=O)Nc5cc(C(C)(C)C)nn5C)cc4)cnc3c2)cn1 | -6.24% (active)
15 | COc1ccc2[nH]c(C(=O)N3CCN(C(=O)OCc4ccc5c(Cl)cc(Cl)c(O)c5n4)CC3)cc2c1 | -76.5% (active)
16 | Cc1ccc(-n2cc(/C=N/NC(=O)c3nc(N)n[nH]3)c(-c3ccc(S(C)(=O)=O)cc3)n2)cc1 | 105% (inactive)
17 | CC(=O)c1nc2ccccc2n1CC(=O)c1cccc(Cl)c1 | 32.7% (inactive)
18 | Cc1ccccc1C1=N[C@@H](Cc2ccccc2)C(=O)c2c(nc3ccccn23)N1 | 104% (inactive)
19 | CC(=O)Nc1cc(F)cc(C(F)(F)F)c1Cl | 86.3% (inactive)
20 | CCCCCN1C=C/C(=C\C(=O)N2CCCc3ccccc32)c2ccccc21 | 40% (inactive)
21 | C=C1C(=O)O[C@H]2[C@H]1CC/C(COC(=O)/C=C\C(=O)NCc1ccc(Cn3c(=O)sn(CCCl)c3=O)cc1)=C\CC[C@@]1(C)O[C@@H]21 | 43% (inactive)
22 | CC(=O)/C=C/c1cc2cc(Cl)ccc2[nH]c1=O | 82.9% (inactive)
23 | CCCCC(CCCC)(S(=O)(=O)CC)S(=O)(=O)CC | 98.2% (inactive)
24 | COc1ccc(C2CC(n3ccnc3)c3cc(OC)c(OC)c(OC)c32)cc1O (stereo not drawn) | 78.6% (inactive)
25 | c1ccc2c(N=NSc3ncnc4nc[nH]c34)c3ccccc3nc2c1 | -55.1% (active)
26 | O=C(CCl)N1CCN(C/C=C/c2ccccc2)CC1 | 81% (inactive)
27 | CC(C)CCC(=O)[C@@H](C)[C@H]1[C@@H](OC2OCC(O)C(O)C2NS(C)(=O)=O)C[C@H]2[C@@H]3CC=C4C[C@@H](O)CC[C@]4(C)[C@H]3CC[C@]12C (stereo partly drawn) | 43.8% (inactive)
28 | CCOC(=O)C1(N)CCCCC1 | 105% (inactive)
